# Experiments:
# [1] = molecular target: High affinity nerve growth factor receptor (Homo sapiens) (UniProt P04629); details: at 1 µM;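 further: each value is the mean percent inhibition of TRKA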
# [2] = molecular target: BDNF/NT-3 growth factors receptor (Homo sapiens) (UniProt Q16620); details: at 0.1 µM
# [3] = molecular target: BDNF/NT-3 growth factors receptor (Homo sapiens) (UniProt Q16620); details: at 1 µM
# [4] = molecular target: NT-3 growth factor receptor (Homo sapiens) (UniProt Q16288); details: at 0.1 µM
# Chain of NT-3 growth factor receptor (Homo sapiens) (Q16288 32-839 limits assumed): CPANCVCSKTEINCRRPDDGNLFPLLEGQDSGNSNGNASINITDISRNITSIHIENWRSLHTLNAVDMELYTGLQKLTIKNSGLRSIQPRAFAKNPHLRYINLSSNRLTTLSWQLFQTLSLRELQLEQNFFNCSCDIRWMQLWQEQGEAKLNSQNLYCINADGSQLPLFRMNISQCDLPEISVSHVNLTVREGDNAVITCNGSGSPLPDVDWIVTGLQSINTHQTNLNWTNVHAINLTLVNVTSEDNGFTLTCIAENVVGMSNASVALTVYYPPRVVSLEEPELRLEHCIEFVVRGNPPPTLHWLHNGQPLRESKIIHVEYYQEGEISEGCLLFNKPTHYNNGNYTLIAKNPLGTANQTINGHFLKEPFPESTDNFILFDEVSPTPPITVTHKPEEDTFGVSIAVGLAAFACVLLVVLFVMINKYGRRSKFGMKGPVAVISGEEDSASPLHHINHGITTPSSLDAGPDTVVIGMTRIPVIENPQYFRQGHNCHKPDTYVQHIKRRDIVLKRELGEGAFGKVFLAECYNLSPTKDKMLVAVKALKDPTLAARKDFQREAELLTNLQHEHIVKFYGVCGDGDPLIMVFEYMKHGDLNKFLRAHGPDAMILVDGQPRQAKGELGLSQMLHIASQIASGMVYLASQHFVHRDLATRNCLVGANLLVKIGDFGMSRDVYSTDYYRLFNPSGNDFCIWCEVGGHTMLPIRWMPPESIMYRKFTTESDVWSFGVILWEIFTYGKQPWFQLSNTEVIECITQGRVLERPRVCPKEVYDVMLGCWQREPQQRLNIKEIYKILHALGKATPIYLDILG
# [5] = molecular target: NT-3 growth factor receptor (Homo sapiens) (UniProt Q16288); details: at 1 µM
# [6] = molecular target: T1, Tyrosine-protein kinase TXK (Homo sapiens) (UniProt P42681); details: at 0.1 µM
# T1 sequence (whole entry): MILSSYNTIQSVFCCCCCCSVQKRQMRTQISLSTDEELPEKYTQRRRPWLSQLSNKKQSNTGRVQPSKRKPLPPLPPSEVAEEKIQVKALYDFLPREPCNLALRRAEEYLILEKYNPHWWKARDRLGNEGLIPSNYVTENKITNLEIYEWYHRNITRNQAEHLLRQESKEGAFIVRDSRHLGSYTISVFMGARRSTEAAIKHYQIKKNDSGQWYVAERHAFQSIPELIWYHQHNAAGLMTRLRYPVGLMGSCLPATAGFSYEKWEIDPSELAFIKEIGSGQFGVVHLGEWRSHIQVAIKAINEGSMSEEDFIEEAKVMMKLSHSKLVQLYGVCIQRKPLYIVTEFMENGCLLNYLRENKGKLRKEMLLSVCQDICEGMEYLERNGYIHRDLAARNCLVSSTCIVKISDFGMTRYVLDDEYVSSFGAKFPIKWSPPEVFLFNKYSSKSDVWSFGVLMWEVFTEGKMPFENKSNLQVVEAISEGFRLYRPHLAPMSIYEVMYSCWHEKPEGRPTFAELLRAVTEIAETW
# [7] = molecular target: T1, Tyrosine-protein kinase TXK (Homo sapiens); details: at 1 µM
# [8] = molecular target: Non-receptor tyrosine-protein kinase TYK2 (Homo sapiens) (UniProt P29597); details: at 0.1 µM;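 further: each value is a mean of the inhibition readings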
# Chain of Non-receptor tyrosine-protein kinase TYK2 (Homo sapiens) (P29597 whole entry): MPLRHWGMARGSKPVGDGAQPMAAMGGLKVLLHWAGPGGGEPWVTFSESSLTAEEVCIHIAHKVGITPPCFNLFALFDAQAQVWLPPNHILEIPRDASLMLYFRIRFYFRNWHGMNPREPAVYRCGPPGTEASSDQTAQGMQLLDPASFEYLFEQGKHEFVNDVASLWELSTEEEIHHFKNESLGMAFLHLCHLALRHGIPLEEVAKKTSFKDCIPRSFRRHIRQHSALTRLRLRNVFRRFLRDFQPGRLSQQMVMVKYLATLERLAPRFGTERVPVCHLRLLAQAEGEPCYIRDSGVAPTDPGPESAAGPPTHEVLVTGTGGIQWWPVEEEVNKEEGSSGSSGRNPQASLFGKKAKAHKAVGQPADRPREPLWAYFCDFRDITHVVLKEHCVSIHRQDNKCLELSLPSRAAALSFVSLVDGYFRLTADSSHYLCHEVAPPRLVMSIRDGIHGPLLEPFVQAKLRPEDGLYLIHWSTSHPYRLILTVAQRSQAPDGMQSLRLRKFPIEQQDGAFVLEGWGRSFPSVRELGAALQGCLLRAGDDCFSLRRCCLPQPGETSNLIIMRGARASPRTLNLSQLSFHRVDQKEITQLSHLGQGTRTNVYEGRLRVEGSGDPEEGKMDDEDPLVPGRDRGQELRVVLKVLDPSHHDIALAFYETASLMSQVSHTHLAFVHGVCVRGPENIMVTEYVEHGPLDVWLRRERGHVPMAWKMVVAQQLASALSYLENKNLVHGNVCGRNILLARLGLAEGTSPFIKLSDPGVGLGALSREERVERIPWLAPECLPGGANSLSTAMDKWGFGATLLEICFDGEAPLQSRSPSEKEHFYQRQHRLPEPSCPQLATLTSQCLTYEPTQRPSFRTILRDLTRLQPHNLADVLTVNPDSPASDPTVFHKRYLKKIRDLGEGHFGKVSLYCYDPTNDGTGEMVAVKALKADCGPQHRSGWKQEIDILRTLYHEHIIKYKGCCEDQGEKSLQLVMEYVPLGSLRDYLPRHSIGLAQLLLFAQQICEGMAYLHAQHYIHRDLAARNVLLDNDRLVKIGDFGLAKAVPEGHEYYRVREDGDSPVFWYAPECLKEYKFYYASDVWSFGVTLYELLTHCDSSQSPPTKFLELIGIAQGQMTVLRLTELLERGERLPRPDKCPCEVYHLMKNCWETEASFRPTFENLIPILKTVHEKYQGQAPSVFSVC
# [9] = molecular target: T2, Dual specificity protein kinase TTK (Homo sapiens) (UniProt P33981); details: at 1 µM;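 further: reported figures are mean TTK inhibition at 1 µM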
# T2 sequence (whole entry): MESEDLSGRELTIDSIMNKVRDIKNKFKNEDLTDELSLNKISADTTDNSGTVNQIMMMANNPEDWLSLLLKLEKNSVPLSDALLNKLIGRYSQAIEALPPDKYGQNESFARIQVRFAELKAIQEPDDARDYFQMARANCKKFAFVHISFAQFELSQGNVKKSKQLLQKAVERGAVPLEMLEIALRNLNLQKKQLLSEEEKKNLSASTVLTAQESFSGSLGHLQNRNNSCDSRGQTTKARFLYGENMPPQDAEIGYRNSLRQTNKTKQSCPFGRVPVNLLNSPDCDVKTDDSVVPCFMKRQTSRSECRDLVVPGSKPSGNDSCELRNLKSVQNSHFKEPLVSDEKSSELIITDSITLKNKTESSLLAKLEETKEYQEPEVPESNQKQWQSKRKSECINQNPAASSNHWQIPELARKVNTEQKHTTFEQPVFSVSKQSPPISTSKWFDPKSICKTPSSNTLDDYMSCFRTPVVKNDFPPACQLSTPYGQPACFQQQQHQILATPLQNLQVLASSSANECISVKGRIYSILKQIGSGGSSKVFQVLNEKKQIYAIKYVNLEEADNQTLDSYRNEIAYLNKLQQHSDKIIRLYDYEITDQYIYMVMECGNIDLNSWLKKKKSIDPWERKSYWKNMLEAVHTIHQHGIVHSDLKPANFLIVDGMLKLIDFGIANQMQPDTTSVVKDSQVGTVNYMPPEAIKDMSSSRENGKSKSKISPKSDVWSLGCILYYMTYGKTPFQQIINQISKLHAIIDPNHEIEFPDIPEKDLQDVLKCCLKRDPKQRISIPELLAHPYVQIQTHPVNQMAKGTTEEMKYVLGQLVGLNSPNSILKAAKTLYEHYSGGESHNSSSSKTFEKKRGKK
# [10] = molecular target: T3, Aurora kinase A (Homo sapiens) (UniProt O14965); details: at 0.1 µM
# T3 sequence (whole entry): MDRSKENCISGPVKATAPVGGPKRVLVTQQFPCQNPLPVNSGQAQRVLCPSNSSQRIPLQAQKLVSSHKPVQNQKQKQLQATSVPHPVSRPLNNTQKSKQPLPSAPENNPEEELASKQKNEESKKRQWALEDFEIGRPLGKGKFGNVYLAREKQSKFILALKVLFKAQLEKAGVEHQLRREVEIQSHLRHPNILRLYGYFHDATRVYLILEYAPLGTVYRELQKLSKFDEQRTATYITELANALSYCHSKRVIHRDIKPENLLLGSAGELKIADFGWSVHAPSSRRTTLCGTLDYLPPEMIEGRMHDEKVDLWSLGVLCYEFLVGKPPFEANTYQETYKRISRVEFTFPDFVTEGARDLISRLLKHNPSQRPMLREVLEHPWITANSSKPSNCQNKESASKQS
# [11] = molecular target: T3, Aurora kinase A (Homo sapiens); details: at 1 µM
# [12] = molecular target: Aurora kinase B (Homo sapiens) (UniProt Q96GD4); details: at 0.1 µM
# Chain of Aurora kinase B (Homo sapiens) (Q96GD4 whole entry): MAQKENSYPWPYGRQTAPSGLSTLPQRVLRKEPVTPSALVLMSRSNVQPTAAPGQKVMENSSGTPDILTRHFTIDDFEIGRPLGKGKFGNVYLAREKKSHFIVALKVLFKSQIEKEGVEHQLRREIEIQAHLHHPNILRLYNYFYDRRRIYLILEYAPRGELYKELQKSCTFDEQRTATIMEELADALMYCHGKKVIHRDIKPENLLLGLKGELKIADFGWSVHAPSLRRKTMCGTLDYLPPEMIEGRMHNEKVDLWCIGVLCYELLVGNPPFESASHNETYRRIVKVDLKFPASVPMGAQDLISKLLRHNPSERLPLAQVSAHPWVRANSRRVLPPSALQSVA
# [13] = molecular target: Aurora kinase B (Homo sapiens) (UniProt Q96GD4); details: at 1 µM
# [14] = molecular target: T4, Aurora kinase C (Homo sapiens) (UniProt Q9UQB9); details: at 0.1 µM
# T4 sequence (whole entry): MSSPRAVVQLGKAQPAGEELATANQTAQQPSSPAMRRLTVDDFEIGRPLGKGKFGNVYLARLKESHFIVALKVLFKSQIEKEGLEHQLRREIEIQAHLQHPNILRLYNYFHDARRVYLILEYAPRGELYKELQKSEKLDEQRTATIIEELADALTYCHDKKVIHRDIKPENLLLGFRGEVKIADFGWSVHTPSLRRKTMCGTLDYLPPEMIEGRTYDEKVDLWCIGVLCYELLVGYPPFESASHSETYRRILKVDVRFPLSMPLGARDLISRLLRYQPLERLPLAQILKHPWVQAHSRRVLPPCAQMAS
# [15] = molecular target: T4, Aurora kinase C (Homo sapiens); details: at 1 µM
# [16] = molecular target: Serine/threonine-protein kinase 10 (Homo sapiens) (UniProt O94804); details: at 0.1 µM
# Chain of Serine/threonine-protein kinase 10 (Homo sapiens) (O94804 whole entry, looked up): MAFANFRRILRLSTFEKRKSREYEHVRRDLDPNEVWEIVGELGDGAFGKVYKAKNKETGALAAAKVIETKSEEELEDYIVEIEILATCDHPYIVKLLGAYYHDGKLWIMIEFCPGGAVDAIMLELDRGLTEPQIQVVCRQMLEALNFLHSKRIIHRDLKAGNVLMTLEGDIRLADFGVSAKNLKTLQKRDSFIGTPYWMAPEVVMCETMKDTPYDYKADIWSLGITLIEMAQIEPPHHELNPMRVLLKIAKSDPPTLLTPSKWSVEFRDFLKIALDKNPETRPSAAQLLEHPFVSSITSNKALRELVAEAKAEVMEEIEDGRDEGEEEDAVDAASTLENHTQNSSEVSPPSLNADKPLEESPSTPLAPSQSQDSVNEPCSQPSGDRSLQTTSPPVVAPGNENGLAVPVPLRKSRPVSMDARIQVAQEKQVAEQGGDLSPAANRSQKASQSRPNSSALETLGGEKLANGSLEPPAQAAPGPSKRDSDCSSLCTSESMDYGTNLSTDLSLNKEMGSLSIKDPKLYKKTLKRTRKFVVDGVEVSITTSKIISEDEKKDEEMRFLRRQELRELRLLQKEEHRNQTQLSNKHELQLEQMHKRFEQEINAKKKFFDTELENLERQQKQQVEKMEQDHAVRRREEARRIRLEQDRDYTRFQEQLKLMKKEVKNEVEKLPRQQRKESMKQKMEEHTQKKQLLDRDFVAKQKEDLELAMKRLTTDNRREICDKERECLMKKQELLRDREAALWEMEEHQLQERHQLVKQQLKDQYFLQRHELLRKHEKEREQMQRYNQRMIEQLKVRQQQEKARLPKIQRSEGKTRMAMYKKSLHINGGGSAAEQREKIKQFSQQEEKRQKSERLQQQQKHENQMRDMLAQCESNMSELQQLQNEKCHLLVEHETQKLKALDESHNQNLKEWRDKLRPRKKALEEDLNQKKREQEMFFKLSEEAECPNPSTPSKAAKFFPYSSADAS
# [17] = molecular target: Serine/threonine-protein kinase 10 (Homo sapiens) (UniProt O94804); details: at 1 µM
# [18] = molecular target: T5, Mitogen-activated protein kinase kinase kinase kinase 2 (Homo sapiens) (UniProt Q12851); details: at 0.1 µM
# T5 sequence (whole entry): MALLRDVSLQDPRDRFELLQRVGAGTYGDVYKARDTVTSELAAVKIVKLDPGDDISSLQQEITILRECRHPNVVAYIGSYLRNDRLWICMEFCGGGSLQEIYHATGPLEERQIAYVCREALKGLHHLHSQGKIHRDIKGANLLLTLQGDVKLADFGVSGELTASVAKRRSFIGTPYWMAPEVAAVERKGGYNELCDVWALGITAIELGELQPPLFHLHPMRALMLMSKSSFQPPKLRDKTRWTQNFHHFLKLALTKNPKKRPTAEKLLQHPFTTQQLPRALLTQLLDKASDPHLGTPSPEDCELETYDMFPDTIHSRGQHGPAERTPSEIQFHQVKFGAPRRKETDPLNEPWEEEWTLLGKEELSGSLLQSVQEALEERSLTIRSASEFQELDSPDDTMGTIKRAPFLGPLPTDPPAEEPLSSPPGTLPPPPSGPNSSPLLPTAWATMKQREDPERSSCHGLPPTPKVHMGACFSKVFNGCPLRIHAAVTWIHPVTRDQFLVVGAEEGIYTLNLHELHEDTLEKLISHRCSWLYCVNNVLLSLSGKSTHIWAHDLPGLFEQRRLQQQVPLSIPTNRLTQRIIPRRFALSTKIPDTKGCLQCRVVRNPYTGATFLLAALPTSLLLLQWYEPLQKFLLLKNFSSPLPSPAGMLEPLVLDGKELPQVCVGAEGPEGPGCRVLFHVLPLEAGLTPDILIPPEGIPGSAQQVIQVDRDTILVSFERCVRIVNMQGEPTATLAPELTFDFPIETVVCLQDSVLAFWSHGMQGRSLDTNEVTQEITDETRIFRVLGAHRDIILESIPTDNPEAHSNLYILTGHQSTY
# [19] = molecular target: T5, Mitogen-activated protein kinase kinase kinase kinase 2 (Homo sapiens); details: at 1 µM
# [20] = molecular target: Mitogen-activated protein kinase kinase kinase kinase 4 (Homo sapiens) (UniProt O95819); details: at 0.1 µM
# Chain of High affinity nerve growth factor receptor (Homo sapiens) (P04629 33-796 limits assumed): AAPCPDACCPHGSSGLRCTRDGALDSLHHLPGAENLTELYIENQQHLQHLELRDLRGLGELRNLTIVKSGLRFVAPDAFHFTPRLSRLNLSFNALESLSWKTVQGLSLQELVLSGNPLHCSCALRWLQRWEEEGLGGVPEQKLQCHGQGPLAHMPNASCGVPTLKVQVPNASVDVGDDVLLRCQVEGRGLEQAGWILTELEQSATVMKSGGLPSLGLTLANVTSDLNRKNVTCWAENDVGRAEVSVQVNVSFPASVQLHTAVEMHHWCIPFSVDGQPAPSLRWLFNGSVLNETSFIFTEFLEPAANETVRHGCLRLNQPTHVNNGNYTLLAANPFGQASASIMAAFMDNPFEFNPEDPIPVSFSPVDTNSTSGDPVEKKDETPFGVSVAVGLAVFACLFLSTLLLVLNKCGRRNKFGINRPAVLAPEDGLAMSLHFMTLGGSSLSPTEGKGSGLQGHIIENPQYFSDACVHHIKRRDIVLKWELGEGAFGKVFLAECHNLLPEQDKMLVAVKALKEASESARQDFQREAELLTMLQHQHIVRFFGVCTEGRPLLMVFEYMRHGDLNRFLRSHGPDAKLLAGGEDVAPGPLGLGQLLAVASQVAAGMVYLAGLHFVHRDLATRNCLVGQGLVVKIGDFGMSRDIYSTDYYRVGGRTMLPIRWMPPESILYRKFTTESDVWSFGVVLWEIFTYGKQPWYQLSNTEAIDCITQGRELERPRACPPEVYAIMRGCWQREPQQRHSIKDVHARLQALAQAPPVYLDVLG
# Chain of BDNF/NT-3 growth factors receptor (Homo sapiens) (Q16620 32-822 limits assumed): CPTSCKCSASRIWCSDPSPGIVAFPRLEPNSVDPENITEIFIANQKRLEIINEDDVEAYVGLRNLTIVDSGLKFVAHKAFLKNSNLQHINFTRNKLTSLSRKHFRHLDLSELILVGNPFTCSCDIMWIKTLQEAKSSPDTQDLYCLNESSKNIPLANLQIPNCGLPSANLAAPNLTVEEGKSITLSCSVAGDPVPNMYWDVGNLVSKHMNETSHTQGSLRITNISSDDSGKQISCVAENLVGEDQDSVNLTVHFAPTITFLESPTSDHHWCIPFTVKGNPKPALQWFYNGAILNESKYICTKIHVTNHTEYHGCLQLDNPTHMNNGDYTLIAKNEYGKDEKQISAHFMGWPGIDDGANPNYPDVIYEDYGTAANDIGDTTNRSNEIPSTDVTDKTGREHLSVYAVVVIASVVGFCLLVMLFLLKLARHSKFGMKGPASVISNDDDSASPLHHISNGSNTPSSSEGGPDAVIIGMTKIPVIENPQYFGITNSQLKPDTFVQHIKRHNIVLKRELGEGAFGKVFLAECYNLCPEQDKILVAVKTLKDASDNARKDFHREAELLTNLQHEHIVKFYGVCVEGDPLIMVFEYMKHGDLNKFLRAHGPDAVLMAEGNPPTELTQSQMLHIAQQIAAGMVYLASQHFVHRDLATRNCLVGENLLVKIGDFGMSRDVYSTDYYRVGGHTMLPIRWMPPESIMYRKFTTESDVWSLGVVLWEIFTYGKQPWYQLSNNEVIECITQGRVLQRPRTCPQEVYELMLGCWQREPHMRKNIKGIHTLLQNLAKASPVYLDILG
SMILES,inhibition [1],inhibition [2],inhibition [3],inhibition [4],inhibition [5],inhibition [6],inhibition [7],inhibition [8],inhibition [9],inhibition [10],inhibition [11],inhibition [12],inhibition [13],inhibition [14],inhibition [15],inhibition [16],inhibition [17],inhibition [18],inhibition [19],inhibition [20]
COC(=O)Nc1nc2ccc(Sc3ccc(NC(=O)Nc4cc(C(F)(F)F)ccc4F)cc3)cc2[nH]1,83%,15.1%,71.8%,15.5%,69.5%,3.58%,4.98%,-0.72%,8.33%,1.16%,7.64%,0.96%,8.08%,1.09%,6.4%,18.9%,72.7%,7.11%,27.5%,5%
COc1cc2ncn(-c3cc(OCc4cccs4)c(C(N)=O)s3)c2cc1OC,8.7%,3.23%,16.9%,6.48%,27.2%,0.76%,5.11%,-2.34%,7.37%,-6.64%,13.4%,2.98%,20%,-0.54%,10.1%,75.9%,93.5%,10.8%,36%,18.7%
CN(C)CCCNc1nccc(-c2c(-c3ccc(F)cc3)nn3cc(C(F)(F)F)ccc23)n1,2.77%,4.65%,0.51%,2.89%,2.21%,-0.89%,0.21%,-7.47%,8.76%,-2.9%,6.4%,0.91%,6.92%,-1.31%,-0.03%,2.34%,7.46%,4.09%,7.36%,5.21%

# Source: ChEMBL document CHEMBL1961873, “Compounds: GSK PKIS; Assays: Nanosyn kinase panel” (2012)
